Measured values from PubChem BioAssay (NCATS).
Inconclusive results are not listed. The source made the active and inactive calls. Calls come from the whole dose curve; as a rule, active = well fitted inhibition curve with a large enough effect; inconclusive = small, poorly fitted or top-dose-only effect; inactive = flat fitted curve, though single readings scatter.

Each compound was assayed on FAB9 (assay: qHTS profiling for inhibitors of Plasmodium falciparum proliferation (AID 504749; note: nearly all actives have a fitted effect of over 60% in size;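 for activity, negative = inhibition: 0% = DMSO vehicle and full inhibition = artemisinin control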)). Details: P. falciparum in erythrocytes, SYBR Green DNA, 72 h; series mostly up to 28.7 µM; activity, negative = inhibition: at the top concentration.
Outline: (§1)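 In a 72 h erythrocytic culture (37 C, humidified, 5% CO2) at 2.5% hematocrit and 0.3% starting parasitemia, compounds were tested; SYBR Green I in detergent lysis buffer stained parasite DNA overnight.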
Potency is the fitted concentration of half-maximal effect.

Compound | activity, negative = inhibition | Potency
COCCOC(=O)C1=C(C)NC(C)=C(C(=O)OC(C)C)C1c1cccc([N+](=O)[O-])c1 (stereo unspecified) | -1.91% (inactive) | –
Cc1nc2sccn2c(=O)c1CCN1CCC(=C(c2ccc(F)cc2)c2ccc(F)cc2)CC1 | -19.8% (inactive) | –
CC(C)COCC(CN(Cc1ccccc1)c1ccccc1)N1CCCC1 (stereo unspecified) | 13.7% (inactive) | –
CNCCC(Oc1ccccc1OC)c1ccccc1 (stereo unspecified) | 5.66% (inactive) | –
CNC1(C)C2CCC(C2)C1(C)C (stereo unspecified) | 2.42% (inactive) | –
c1cc(CN2CCCCC2)cc(OCCCNc2nc3ccccc3s2)c1 | -18.2% (inactive) | –
CN(C)CCCN1c2ccccc2Sc2ccccc21 | -8.9% [at 12.8 µM] (inactive) | –
Cc1nc2ccccn2c(=O)c1CCN1CCC(C(=O)c2ccc(F)cc2)CC1 | 3.76% (inactive) | –
CN(C)CC[C@@H](c1ccc(Br)cc1)c1ccccn1 | 4.7% (inactive) | –
COc1ccc(CN(CCN(C)C)c2ccccn2)cc1 | 5.81% (inactive) | –
CN(C)CCN(Cc1cccs1)c1ccccn1 | 10.6% (inactive) | –
CC(=O)[C@]1(O)Cc2c(O)c3c(c(O)c2[C@@H](O[C@H]2C[C@H](N)[C@H](O)[C@H](C)O2)C1)C(=O)c1ccccc1C3=O | – | 11.2 µM (active)
Brc1c(NC2=NCCN2)ccc2nccnc12 | 0.944% (inactive) | –
COCCCC/C(=N\OCCN)c1ccc(C(F)(F)F)cc1 | -17.8% (inactive) | –
C=CCc1ccccc1OCC(O)CNC(C)C (stereo unspecified) | -0.564% (inactive) | –
CN(C)CCCN1c2ccccc2Sc2ccc(C(F)(F)F)cc21 | -27.7% (inactive) | –
CN(C(=O)CCCOc1ccc2[nH]c(=O)ccc2c1)C1CCCCC1 | 7.62% (inactive) | –
CCN(CC)CCNC(=O)c1cc(S(C)(=O)=O)ccc1OC | 6.74% [at 12.8 µM] (inactive) | –
CC1=C(C)C(=O)C(CCCCC#CCCCC#CCO)=C(C)C1=O | -6.15% (inactive) | –
CCCN1C[C@H](CSC)C[C@@H]2c3cccc4[nH]cc(c34)C[C@H]21 | -13.1% (inactive) | –
CCOC(=O)C1=C(C)NC(C)=C(C(=O)OC)C1c1cccc([N+](=O)[O-])c1 (stereo unspecified) | -21.6% (inactive) | –
NC(=Nc1ccccc1)Nc1ccccc1 | 4.04% (inactive) | –
CN(C)C/C=C(/c1ccc(Br)cc1)c1cccnc1 | -16.1% (inactive) | –
CC1=NS(=O)(=O)c2cc(Cl)ccc2N1 | -29.2% (inactive) | –
O=C1NCN(c2ccccc2)C12CCN(CCCC(c1ccc(F)cc1)c1ccc(F)cc1)CC2 | -20.5% (inactive) | –
CN(C)CC/C=C1\c2ccccc2COc2ccccc21 | 2.62% (inactive) | –
OC(CCN1CCCCC1)(c1ccccc1)C1CCCCC1 (stereo unspecified) | 4.14% (inactive) | –
O=C1CC2(CCCC2)CC(=O)N1CCCCN1CCN(c2ncccn2)CC1 | 0.877% (inactive) | –
COc1ccc(CCN(C)CCCC(C#N)(c2cc(OC)c(OC)c(OC)c2)C(C)C)cc1OC (stereo unspecified) | -11.6% (inactive) | –

The compounds below were run on GB4 in the same assay as above. Details: P. falciparum in erythrocytes, SYBR Green DNA, 72 h; series mostly up to 28.7 µM; activity, negative = inhibition: at the top concentration.
Outline: as §1

Compound | Potency | activity, negative = inhibition
CNC1(C)C2CCC(C2)C1(C)C (stereo unspecified) | 10.7 µM (active) | –
NC(N)=NC(=O)Cc1c(Cl)cccc1Cl | 6.75 µM (active) | –
CN1C[C@H](C(=O)N[C@]2(C)O[C@@]3(O)[C@@H]4CCCN4C(=O)[C@H](Cc4ccccc4)N3C2=O)C[C@@H]2c3cccc4[nH]cc(c34)C[C@H]21 | 6.01 µM (active) | –
COc1ccc(CN(CCN(C)C)c2ccccn2)cc1 | 6.01 µM (active) | –
CCCC(C(=O)OCCN(CC)CC)(c1ccccc1)c1ccccc1 | 10.7 µM (active) | –
CN(C)CCN(Cc1cccs1)c1ccccn1 | 3.79 µM (active) | –
CC(=O)[C@]1(O)Cc2c(O)c3c(c(O)c2[C@@H](O[C@H]2C[C@H](N)[C@H](O)[C@H](C)O2)C1)C(=O)c1ccccc1C3=O | 4.78 µM (active) | –
Brc1c(NC2=NCCN2)ccc2nccnc12 | 12 µM (active) | –
C=CCc1ccccc1OCC(O)CNC(C)C (stereo unspecified) | 7.57 µM (active) | –
CC(C)(C)c1ccc(C(=O)CCCN2CCC(OC(c3ccccc3)c3ccccc3)CC2)cc1 | 10.7 µM (active) | –
NC(N)=N/N=C/c1c(Cl)cccc1Cl | 12 µM (active) | –
CN(C(=O)CCCOc1ccc2[nH]c(=O)ccc2c1)C1CCCCC1 | – | -18.8% (inactive)
CC1=C(C)C(=O)C(CCCCC#CCCCC#CCO)=C(C)C1=O | 7.57 µM (active) | –
CC1=NS(=O)(=O)c2cc(Cl)ccc2N1 | – | -0.737% (inactive)
O=C1NCN(c2ccccc2)C12CCN(CCCC(c1ccc(F)cc1)c1ccc(F)cc1)CC2 | 6.75 µM (active) | –
OC(CCN1CCCCC1)(c1ccccc1)C1CCCCC1 (stereo unspecified) | – | -21.4% (inactive)
COc1cc(C(=O)OCCCN2CCCN(CCCOC(=O)c3cc(OC)c(OC)c(OC)c3)CC2)cc(OC)c1OC | 13.5 µM (active) | –
O=C(CCCN1CCC(O)(c2cccc(C(F)(F)F)c2)CC1)c1ccc(F)cc1 | 6.01 µM (active) | –

What follows are compounds tested on HB3 in the same assay as above. Details: P. falciparum in erythrocytes, SYBR Green DNA, 72 h; series mostly up to 28.7 µM; activity, negative = inhibition: at the top concentration.
Outline: as §1

Compound | activity, negative = inhibition | Potency
CC(C)COCC(CN(Cc1ccccc1)c1ccccc1)N1CCCC1 (stereo unspecified) | -1.02% (inactive) | –
CNCCC(Oc1ccccc1OC)c1ccccc1 (stereo unspecified) | 6.51% (inactive) | –
CCC(=O)c1ccc2c(c1)N(CCCN(C)C)c1ccccc1S2 | -15.5% (inactive) | –
CNC1(C)C2CCC(C2)C1(C)C (stereo unspecified) | 11.6% (inactive) | –
CN(C)CCCN1c2ccccc2Sc2ccccc21 | 7.8% [at 12.8 µM] (inactive) | –
Cc1nc2ccccn2c(=O)c1CCN1CCC(C(=O)c2ccc(F)cc2)CC1 | -12% (inactive) | –
CN(C)CC[C@@H](c1ccc(Br)cc1)c1ccccn1 | 0.66% (inactive) | –
COc1ccc(CN(CCN(C)C)c2ccccn2)cc1 | 8.82% (inactive) | –
CN(C)CCN(Cc1cccs1)c1ccccn1 | 6.07% (inactive) | –
CC(=O)[C@]1(O)Cc2c(O)c3c(c(O)c2[C@@H](O[C@H]2C[C@H](N)[C@H](O)[C@H](C)O2)C1)C(=O)c1ccccc1C3=O | – | 4.47 µM (active)
COCCCC/C(=N\OCCN)c1ccc(C(F)(F)F)cc1 | -2.6% (inactive) | –
Fc1ccc(C(c2ccc(F)cc2)N2CCN(C/C=C/c3ccccc3)CC2)cc1 | – | 11.2 µM (active)
CN(C)CCCN1c2ccccc2Sc2ccc(C(F)(F)F)cc21 | -9.9% (inactive) | –
CN(C(=O)CCCOc1ccc2[nH]c(=O)ccc2c1)C1CCCCC1 | -102% (inactive) | –
CCN(CC)CCNC(=O)c1cc(S(C)(=O)=O)ccc1OC | 9.17% [at 12.8 µM] (inactive) | –
CCCN1C[C@H](CSC)C[C@@H]2c3cccc4[nH]cc(c34)C[C@H]21 | -14.1% (inactive) | –
CCOC(=O)C1=C(C)NC(C)=C(C(=O)OC)C1c1cccc([N+](=O)[O-])c1 (stereo unspecified) | – | 11.2 µM (active)
NC(=Nc1ccccc1)Nc1ccccc1 | 0.133% (inactive) | –
CN(C)C/C=C(/c1ccc(Br)cc1)c1cccnc1 | -10.8% (inactive) | –
O=C1NCN(c2ccccc2)C12CCN(CCCC(c1ccc(F)cc1)c1ccc(F)cc1)CC2 | – | 7.08 µM (active)
CN(C)CC/C=C1\c2ccccc2COc2ccccc21 | 6.08% (inactive) | –
OC(CCN1CCCCC1)(c1ccccc1)C1CCCCC1 (stereo unspecified) | -5.51% (inactive) | –
O=C1CC2(CCCC2)CC(=O)N1CCCCN1CCN(c2ncccn2)CC1 | 10.9% (inactive) | –
O=C(CCCN1CCC(O)(c2cccc(C(F)(F)F)c2)CC1)c1ccc(F)cc1 | – | 12.6 µM (active)
